Compound activity from PubChem BioAssay.
esBAF inh: blocks esBAF chromatin remodeling in mouse ES cells; 350,000 compounds, 2% hits; reporter increase, % at 12.5 µM; Bmi1-luciferase knock-in reporter, 24 h; 100% = twice the neutral-well signal; in the data active = activation above about 40%; inconclusive = no clear call, values can overlap the other calls;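 note: 0% = median of the plate's neutral control wells and 100% = double that signal; a rise in the Bmi1 reporter signal indicates esBAF inhibition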
SMARCA2 act: SMARCA2 function activation, primary screen. 370,000 compounds, 1% hits. activation, % at 9.1 µM. MG213 cells, MMTV-luciferase reporter, dexamethasone, overnight; in the data active = activation above about 7.8%;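 note: 0% = vehicle wells and 100% = reference activator wells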
Wnt act: activates Wnt/beta-catenin signaling in a reporter cell assay | activator, plate reader | activation, % at 9.35 µM | 300,000 compounds, 1.2% hits | AID 743398; in the data active = activation above about 30%, passing the limit was not always enough; inconclusive = no clear call, values can overlap the other calls;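 note: 0% = neutral control wells and 100% = positive control wells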
HSF1 inh: HSF1 inhibition; NIH3T3-HGL HSE-luciferase, MG132-induced, luminescence 8 h; hits give low values; activity change, negative = inhibition, % at 7.5 µM (by protocol); 300,000 compounds, 0.77% hits; AID 2098;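 active = more than half of replicate wells show activity change below -50%, luminescence cut by over half; inconclusive = some wells, but at most half, below -50%; inactive = no replicate well below -50%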;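 note: luciferase reports HSF-1 transcriptional activity via heat shock element; 0% = median of DMSO wells and -100% = zero luminescence signal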
MITF TRPM1 HTS: MITF TRPM1 promoter activation in melanoma cells. activation, % at 12.5 µM. AID 588334. 300,000 compounds, 0.75% hits. SK-MEL-5 TRPM1-promoter luciferase, 24 h; % of positive control, neutral wells = 0;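 active = mean activation of at least 80% with every replicate also reaching 80%; inconclusive = mean reaches 80% but some replicate falls short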;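 note: 0% = neutral control wells and 100% = parthenolide positive control wells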
HSF1 activator: increases HSF-1 driven luciferase reporter signal | 300,000 compounds, 1.7% hits | NIH3T3-HGL HSF-1 luciferase reporter, MG132, 8 h; 100% = twice DMSO control signal | activation, % at 9 µM;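 active = mean replicate activation of at least 50% with a set share of replicates each reaching 50%; inconclusive = only one of those two conditions met; inactive = mean below 50% and too few replicates reaching it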;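 note: 0% = median of the neutral control wells and 100% = twice that signal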
Starred values were filed as active, the others as inactive. A selection: hits, their analogues and other compounds. The true share with any hit is near 4.3%.

S=C=Nc1cccc(C2(N3CCCCC3)CCCCC2)c1 was read as esBAF inh -5, SMARCA2 act 11*, Wnt act 0 and MITF TRPM1 HTS -74.
C=CCN1C(=O)NC(=O)/C(=C\c2ccc(-c3ccccc3[N+](=O)[O-])o2)C1=O was read as SMARCA2 act 0, Wnt act 48*, HSF1 inh -2, MITF TRPM1 HTS -26 and HSF1 activator -6.
CN1C(=O)NC(=O)C(N=Nc2ccc(Cl)cc2)C1=O (stereo not given) was read as esBAF inh 42*, SMARCA2 act -4, Wnt act 18 and MITF TRPM1 HTS 11.
For Cc1cccc(C(O)(C(=O)O)c2ccccc2)c1 (stereo not given) the results were SMARCA2 act 2, Wnt act -3 and MITF TRPM1 HTS -6.
NC(=S)c1cn(C2OC(CO)C(O)C2O)c2ncnc(N)c12 (stereo not given) was read as esBAF inh -83, SMARCA2 act -9, Wnt act -12, HSF1 inh -67*, MITF TRPM1 HTS -81 and HSF1 activator -71.
Cc1cc(C(=O)Nc2ccccc2)nn1C(C)(C)C was read as SMARCA2 act -2, Wnt act 37*, HSF1 inh 18 and HSF1 activator inconclusive.
`Nc1ncnc2c1ccn2[C@@H]1O[C@H](CO)[C@@H](O)[C@H]1O` gave esBAF inh -77, SMARCA2 act -8, Wnt act -2, HSF1 inh -79* and HSF1 activator -80.
CN1CC(Br)C(=O)NC1=O (stereo not given) was read as esBAF inh 3, SMARCA2 act 1, Wnt act 0 and MITF TRPM1 HTS -14.
Screening COC(=O)C1=C(c2ccc(C(C)=O)cc2)C[C@@H]2CC[C@H]1N2C(=O)NCc1ccc2c(c1)OCO2 returned esBAF inh -4, SMARCA2 act 0, Wnt act 3 and MITF TRPM1 HTS 1.
O=C1NC(=O)C(CCc2ccncc2)(CCc2ccncc2)C(=O)N1Cc1ccccc1 was read as SMARCA2 act 4, Wnt act 2, HSF1 inh -71*, MITF TRPM1 HTS 1 and HSF1 activator -78.
CCN1[C@@H]2c3ccc(-c4cccc(OC)c4)c(=O)n3C[C@H]1[C@H](CO)[C@H]2C(=O)OC was read as esBAF inh 4.
CC(=O)OC1CC(OC2C(O)CC(OC3C(O)CC(OC4CCC5(C)C(CCC6C5CCC5(C)C(C7=CC(=O)OC7)CCC65O)C4)OC3C)OC2C)OC(C)C1OC1OC(CO)C(O)C(O)C1O (stereo not given) was read as SMARCA2 act -11, Wnt act -26 and MITF TRPM1 HTS -78.
For COC(=O)[C@H]1[C@H](CO)[C@H]2Cn3c(ccc(-c4ccccc4)c3=O)[C@@H]1N2CC1CCOCC1 the results were esBAF inh -4.
CC=Cc1ccc2n(c1=O)C[C@H]1[C@H](CO)[C@@H](C(=O)OC)[C@@H]2N1CC1CC1 (mixture of isomers) was read as esBAF inh 0.
`CC(=O)OC(C)(C)/C=C/C(=O)C(C)(O)C1[C@H](O)C[C@@]2(C)C3CC=C4C(CC[C@@H](O)C4(C)C)[C@]3(CO)C(=O)C[C@]12C` (stereo not given in full) gave esBAF inh -36, SMARCA2 act -4, Wnt act -16, HSF1 inh -52*, MITF TRPM1 HTS -85 and HSF1 activator -61.
For C/C1=C\[C@@H](C)C/C=C/[C@H]2[C@@H]3O[C@]3(C)[C@@H](C)[C@H]3[C@H](Cc4c[nH]c5ccccc45)NC(=O)[C@]32C(=O)/C=C/C(=O)[C@@H]1O the results were esBAF inh 0, HSF1 inh 91 and HSF1 activator 111*.
CC1CN=C(NC(C)c2ccccc2)S1 (stereo not given) was read as esBAF inh 9, SMARCA2 act 0, Wnt act -1, HSF1 inh -1, MITF TRPM1 HTS 1 and HSF1 activator 5.
`COc1cc(/C=C(/C)[N+](=O)[O-])ccc1OCc1ccccc1Cl` gave esBAF inh -8, Wnt act -11, HSF1 inh 117, MITF TRPM1 HTS -90 and HSF1 activator 128*.
`O=C(O)[C@H]1[C@H](CO)[C@H]2Cn3c(ccc(-c4cccc(F)c4)c3=O)[C@@H]1N2CCc1ccccc1` gave esBAF inh 2.
Cn1c(O)c(Cc2ccc(OCc3ccccc3)cc2)c(=O)n(C)c1=O was read as esBAF inh 15, SMARCA2 act 3, Wnt act 33*, HSF1 inh 10, MITF TRPM1 HTS 44 and HSF1 activator 9.
Screening Cc1cc(C(=O)Nc2ccc3c(c2)OCCO3)nn1C(C)(C)C returned esBAF inh 34, SMARCA2 act 1, Wnt act 56*, HSF1 inh 29 and HSF1 activator 32.
`COC(=O)[C@H]1[C@H](CO)[C@H]2Cn3c(cccc3=O)[C@@H]1N2C(=O)C1CCC1` gave esBAF inh 5.
COc1ccccc1N1CCN(Cc2ccccc2Cl)CC1 was read as esBAF inh 9, SMARCA2 act -1, Wnt act -5, HSF1 inh -3, MITF TRPM1 HTS 0 and HSF1 activator -5.
COc1ccccc1N1CCN(Cc2cccc(OC)c2O)CC1 was read as esBAF inh 5, SMARCA2 act 0, HSF1 inh 60, MITF TRPM1 HTS -8 and HSF1 activator 88*.
Screening CCN1[C@@H]2Cn3c(ccc(-c4ccc(OC)cc4)c3=O)[C@H]1[C@@H](C(=O)OC)[C@@H]2CO returned esBAF inh -8.
COC(=O)C1=C(c2ccc(Cl)c(C(F)(F)F)c2)C[C@@H]2CC[C@H]1N2C(=O)NCc1ccc2c(c1)OCO2 was read as esBAF inh 11, SMARCA2 act 1, Wnt act 57* and MITF TRPM1 HTS 0.
S=C1CN=C(c2ccccc2)c2cc(Cl)ccc2N1 was read as esBAF inh -12, SMARCA2 act 5, Wnt act -2, HSF1 inh 32, MITF TRPM1 HTS -12 and HSF1 activator 65*.
Screening CC(NC1=NCCS1)c1ccccc1 (stereo not given) returned SMARCA2 act -4, Wnt act 49*, HSF1 inh 1, MITF TRPM1 HTS 3 and HSF1 activator 4.
O=C(O)C[C@@H]1CC[C@H]2NC[C@@H](O)COC[C@@H]2O1 was read as esBAF inh -2.
`COCC(=O)N1[C@@H]2c3ccc(C4=CCCC4)c(=O)n3C[C@H]1[C@H](CO)[C@H]2C(=O)OC` gave esBAF inh -3.
Screening COC(=O)[C@H]1[C@H](CO)[C@H]2Cn3c(ccc(-c4ccc(F)cc4)c3=O)[C@@H]1N2Cc1cccnc1 returned esBAF inh -5.
